The record followed here is PubChem BioAssay (Tox21).

Records with an inconclusive call do not appear. Values without a mark were called inactive. Active and inactive are the calls of the source. Calls follow the shape of the dose curve; as a rule, active = well fitted cell-killing curve with a large enough effect in the repeat runs; inconclusive = weak or mixed curves, or effect the other way; inactive = flat fitted curve, though single readings scatter.
% is scaled to controls: 0 for no effect and ±100 for the full control effect; potency is read from the fitted curve at half-maximal effect.

The test can be described thus: qHTS RealTime-Glo MT Cell Viability Assay in HEK293 cells - 40 hour (AID 1224874). Also: nearly all actives have a fitted effect of over 50% in size. Particulars: RealTime-Glo luminescence; max response: active compounds read low. From the text:
U.S. Tox21 Program National Center for Advancing Translational Sciences [NCATS] NIH Chemical Genomics Center [NCGC] U.S. Environmental Protection Agency [EPA] National Institutes of Environmental Health Sciences [NIEHS] National Toxicology Program [NTP] U.S. Food and Drug Administration [FDA] Tox21 Assay Overview: Measure of cell viability is critical in the cell-base assay. Analysis of cell viability is necessary for the characterization of cell responses to cytotoxic drugs and environmental stress. A RealTime-Glo MT Cell Viability Assay to monitor cell viability in real time of continues cell culture during 40 hours of compound treatment was used to screen Tox21 10K library compounds in Hek293 cells. The RealTime-Glo MT Cell Viability Assay is a nonlytic, homogeneous, bioluminescent method to measure cell viability in real time using a simple, plate-based method. The assay involves adding NanoLuc luciferase and a cell-permeant prosubstrate to cells in culture. Viable cells reduce the proprietary prosubstrate to generate a substrate for NanoLuc luciferase. This substrate diffuses from cells into the surrounding culture medium, where it is rapidly used by the NanoLuc Enzyme to produce a luminescent signal. The signal correlates with the number of viable cells, making the assay well suited for cytotoxicity studies.
Tox21 Assay Protocol Summary: The mixture of Hek293 cell suspension and reagents were dispensed at 600cells/6 ul/well in 1536-well tissue culture treated black solid bottom plates using a Multidrop dispenser. After the assay plates were incubated at a 37 C/5% CO2 incubator for 5 hours, 23 nL of compounds dissolved in DMSO, positive and negative controls was transferred to the assay plate by a pintool work station. The plates were incubated at 37 C for 40 hours. The luminescence intensity were measured at 0h, 8h, 16h, 24h, 32h and 40h time points using ViewLux plate reader during compound treatment.
On to `CCOP(=S)(OCC)SCSc1ccc(Cl)cc1`, for which the max response was -2.07%.
In the case of `O=NN1CCCCC1`, the max response was 1.37%.
On the same count and under the same terms, as for `CNC(=O)Oc1cccc(C(C)C)c1`, the figure is -3.66%; as for `Cc1ncc(CNC(=O)N(CCCl)N=O)c(N)n1`, 2.69%; as for `O=C1OC(c2ccc(O)c(S(=O)(=O)O)c2)(c2ccc(O)c(S(=O)(=O)O)c2)c2c(Br)c(Br)c(Br)c(Br)c21`, 11.8%.
The same measure, in the same setting: the same measure for `ClC(Cl)(Cl)C(Cl)(Cl)Cl`: 2.47%.
On the same count and under the same terms, as for `CCNc1nc(NC(C)C)nc(OC)n1`, the figure is -7.59%; as for `Nc1ccccc1Cl`, 15.7%; as for `CC(Cl)(Cl)[N+](=O)[O-]`, 2.41%.
As for `C=CCC1=C(C)[C@@H](OC(=O)[C@@H]2[C@@H](C=C(C)C)C2(C)C)CC1=O`, the Potency is 21.9 µM (active).
Take `CC(C)[N+](=O)[O-]`: the max response is 0.0306%.
Same read-out and setting: the same measure for `CCc1cc2c(s1)-n1c(C)nnc1CN=C2c1ccccc1Cl`: -28.6%.
Regarding `O=C(Nc1ccccc1)N(Cc1ccc(Cl)cc1)C1CCCC1`, the Potency is 24.5 µM (active).
Turning to `ClCC(Cl)(Cl)Cl`, the max response is -0.0203%.
The same measure, in the same setting: the same measure for `COc1cc(C[C@@H](C)N)c(OC)cc1C`: -9.2%; for `CC1(C)C(=O)NC(=O)NC1=O`: -10.9%.
Same read-out and setting: the same measure for `CCC1(c2ccccc2)C(=O)NC(=O)NC1=O`: 17.3%.
Still for that read-out and setting: the same measure for `CNNC`: -7.62%; for `CNC(=O)Oc1ccccc1C1OCCO1`: -0.764%; for `NC(=O)c1cc([N+](=O)[O-])cc([N+](=O)[O-])c1`: 4.2%.
For the compound `O=[N+]([O-])c1ccc(CBr)cc1`, the max response was 12.7%.
For `CN1C[C@@H](NS(=O)(=O)N(C)C)C[C@@H]2c3cccc4c3c(cn4C)C[C@H]21`, the max response is -20.7%.
On the same count and under the same terms, the same measure for `O=C(CCCN1CCC(n2c(=O)[nH]c3ccccc32)CC1)c1ccc(F)cc1`: -27.9%.
On the same count and under the same terms, as for `O=P(O)(Oc1ccccc1)Oc1ccccc1`, the figure is 11.6%.
Regarding `CC1=C(C(=O)Nc2ccccc2)S(=O)(=O)CCO1`, the Potency is 43.6 µM (active).
`CCC(C)n1c(=O)[nH]c(C)c(Br)c1=O` (stereo not given): the max response is 0.435%.
On the same count and under the same terms, the same measure for `COc1ncc(F)c2nc(S(=O)(=O)Nc3c(F)cccc3F)nn12`: 6.8%; for `C[C@]12CC[C@H]3[C@@H](CCC4=CC(=O)CC[C@@]43C)[C@@H]1CC[C@@H]2C(=O)O`: 2.42%; for `CC(C)(C)NCC(O)c1cc(Cl)c(N)c(Cl)c1` (stereo not given): 2.03%.
On the same count and under the same terms, the same measure for `Cc1coc2c1CCC(C)C2` (stereo not given): 15.4%.
On to `O=c1oc2ccccc2c(O)c1C1CCCc2ccccc21` (stereo not given), for which the max response was 14.6%.
Same read-out and setting: as for `N#CCBr`, the figure is 6.36%; as for `COC(=O)c1ccccc1S(=O)(=O)NC(=O)N(C)c1nc(C)nc(OC)n1`, 10.1%.
On the same count and under the same terms, the same measure for `COCC(=O)N(c1c(C)cccc1C)N1CCOC1=O`: 0.893%.
Turning to `COc1cccc2c1cc([N+](=O)[O-])c1c(C(=O)O)cc3c(c12)OCO3`, the Potency is 2.19 µM (active).
In the case of `CCN(CC)C(C)C(=O)c1ccccc1` (stereo not given), the max response is 2.31%.
Still for that read-out and setting: as for `COC(=O)C(C)Oc1ccc(Oc2ccc(Cl)cc2Cl)cc1` (stereo not given), the figure is -8.07%; as for `CCOC(=O)C(c1c(O)c2ccccc2oc1=O)c1c(O)c2ccccc2oc1=O`, 4.14%; as for `CN/C(=N\[N+](=O)[O-])NCC1CCOC1` (stereo not given), 4.22%.
For the compound `CNC(=O)O/N=C(\C)SC`, the max response was 14.5%.
